Results as given in PubChem BioAssay AID488841 (Sanford-Burnham Center for Chemical Genomics, 2010).
The whole screen tested about 1,400 compounds, of which about 380 (27%) were called active.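 How the source made its calls: active means mean inhibition above 50% across duplicate retests at 10 µM; inactive means the rest.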 The list shows a part of the results.

Test: yeast NALP1 reporter signal suppression – S. cerevisiae, luminescence, single concentration, NALP1 inhibitor project, confirmation (AID 488841);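 further: plate controls were DMSO in galactose medium for no effect and cells in plain SD medium for full effect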
Details: S. cerevisiae NALP1/ASC/Caspase-1 reporter, beta-gal luminescence; at 10 µM; hits give high values

SMILES | inhibition
CCCCC(C(=O)NC1CCCC1)N(Cc1ccco1)C(=O)Cn1nnc(-c2ccc(F)cc2)n1 (centres undefined) | 27.3% (inactive)
Cc1ccc(/C(N)=N/OC(=O)c2ccc3c(c2)OCO3)cc1 | 77.3% (active)
CCc1ccc(S(=O)(=O)/N=C2/C=C(Sc3ncn[nH]3)C(=O)c3ccccc32)cc1 | 86.3% (active)
Cc1ccc(NC(=S)Nc2ccc(Cl)c(Cl)c2)c(OC(F)F)c1 | 33.8% (inactive)
CCOC(=O)C[N+](CC)(CC)CC#Cc1ccccc1 | 15.1% (inactive)
COC(=O)c1ccc(NC(=O)CN2C(=O)CNC2=O)cc1 | 32.5% (inactive)
CC1=C(OC(=O)c2ccc(Br)cc2)C(C)(C)C(c2ccccc2)OC1=O (centres undefined) | 24.7% (inactive)
CCN1/C(=C/c2ccc3cc(C)ccc3[n+]2CC)Sc2ccccc21 | 101% (active)
Clc1cccc(OCCN2CCN(CCOc3cccc(Cl)c3)CC2)c1 | 60.4% (active)
Cc1oc(-c2ccccc2Cl)nc1CSc1nc2c(c(=O)[nH]1)CCC2 | 31.5% (inactive)
O=C(c1cc(-c2ccc(O)cc2)on1)N1CCc2ccccc2C1 | 56.5% (active)
CN(Cc1ccccc1)C(=O)c1ccc([N+](=O)[O-])o1 | 40.2% (inactive)
Cc1ccccc1N(CC(=O)N/N=C/c1ccccc1Cl)C(=O)c1ccccc1 | 32% (inactive)
Nc1nc(-c2ccco2)nn1S(=O)(=O)c1ccccc1 | 23.4% (inactive)
CCOC(=O)C(=CNNc1ccsc1C(=O)OC)C(=O)OCC | 37.1% (inactive)
c1ccc(COc2ccc(OCCN3CCCCC3)cc2)cc1 | 35.1% (inactive)
CC(C)Cn1c(CN(Cc2ccccc2)Cc2ccccc2)nc2c1c(=O)n(C)c(=O)n2C | 35.5% (inactive)
Cc1cc(NC(=O)/C=C/c2ccccc2Cl)no1 | 46.5% (inactive)
O=C(Nc1cc(N2CCOCC2)ncn1)NC1(C(F)(F)F)Oc2ccc(Cl)cc2O1 (centres undefined) | 30.7% (inactive)
COc1cccc(CN(C)CC(=O)Nc2cccc(S(N)(=O)=O)c2)c1OC | 33.9% (inactive)
CN1CCN(C(=S)Nc2ccc(Cl)c(Cl)c2)CC1 | 24.9% (inactive)
COc1ccc(Nc2ccnc(Nc3ccc(OC)cc3)n2)cc1 | 55% (active)

SMILES | inhibition
Cc1sc(N)nc1-c1ccc(Oc2ccccc2)cc1 | 61.1% (active)
O=C(/C=C/c1ccccc1)/C=C/c1ccccc1 | 47.8% (inactive)
Cc1ccc2nc(N(CCCN(C)C)C(=O)c3sc4ccccc4c3Cl)sc2c1 | 53.6% (active)
Cc1ccc(NC(=O)c2cccc(S(=O)(=O)N(C)c3ccccc3)c2)cc1S(=O)(=O)N1CCOCC1 | 28.9% (inactive)
CCN(CC)C1CC(=O)N(c2cccc(C)c2)C1=O (centres undefined) | 57.5% (active)
O=C(O)C1C2C=CC(C2)C1C(=O)NCc1ccc(Cl)c(Cl)c1 (centres undefined) | 33.5% (inactive)
Oc1oc(-c2ccccc2)nc1C=Nc1cccc2ccccc12 | 40.1% (inactive)
Fc1ccccc1-c1ccc(/C=N/Nc2nc3ccccc3[nH]2)o1 | 60.4% (active)
CC1CCCCN1C(=S)Nc1ccc2nc3n(c(=O)c2c1)CCCCC3 (centres undefined) | 35% (inactive)
COc1cc(/C=C2/CCc3ccccc3C2=O)cc(OC)c1OC | 53% (active)
CCN1CCN(c2cc(C(C)C)nc3c(-c4ccccc4)c(C)nn23)CC1 | 40.4% (inactive)
O=C(N/N=C/c1cc(Cl)ccc1O)c1ccc(Br)cc1 | 43.6% (inactive)
COc1cc2nc(Cl)nc(N3CCN(C)CC3)c2cc1OC | 39.5% (inactive)
Cc1nc2cc(-c3ccc(Cl)cc3)nn2c(C)c1CCC(=O)NC(C)c1ccc2c(c1)OCCO2 (centres undefined) | 21.6% (inactive)
Cc1cc(N2CCOCC2)ccc1/C=C\[N+](=O)[O-] | 41.6% (inactive)
COc1ccc(NC(=O)C2CCN(C(=O)c3ccc(OC)cc3)CC2)cc1 | 18.7% (inactive)
CCN(C(=O)c1ccco1)c1nnc(-c2ccc(OC)cc2)s1 | 38% (inactive)
CCCNC(=O)c1cc2c3ccccc3n(C)c2s1 | 69.2% (active)
C/C(=N\NC(=O)c1c[nH]c2ccccc12)c1ccco1 | 26.3% (inactive)
c1ccc2c(Nc3nc(N4CCOCC4)c4ccccc4n3)cccc2c1 | 93.2% (active)
Cc1ccc(Nc2nc(N)c([N+](=O)[O-])c(NCc3ccco3)n2)cc1C | 60.3% (active)
COc1ccc(NC(=S)SC)cc1OC | 52.4% (active)

SMILES | inhibition
COc1cc(C2Nc3ccccc3C(=O)N2c2ccccc2)ccc1O (centres undefined) | 27.3% (inactive)
CC(C)OC(=O)COc1ccc(-c2ccccc2)cc1 | 25.2% (inactive)
Cc1c(Cl)c([N+](=O)[O-])nn1Cc1ccc(C(=O)N/N=C\c2ccccn2)o1 | 28.8% (inactive)
CCn1nccc1C(=O)Nc1ccc(Cl)cn1 | 35.4% (inactive)
CCCCN(C)CCC(=O)Nc1ccc(Cl)cc1 | 28.4% (inactive)
COC(=O)CSC1=C(C#N)C(=O)NC(c2ccccc2)S1 (centres undefined) | 28.1% (inactive)
CC(C)Oc1ccc(NC(=O)CCC(=O)O)cc1 | 21.6% (inactive)
O=C1C(Nc2ccccc2)=C/C(=N/S(=O)(=O)c2cccs2)c2ccccc21 | 49.6% (inactive)
CS(=O)(=O)N(Cc1ccccc1)c1ccc(C(=O)Nc2ccc3c(c2)OCO3)cc1 | 33.1% (inactive)
CCC(=O)c1ccc(OCC(O)CN2CCN(c3cccc(C(F)(F)F)c3)CC2)cc1 (centres undefined) | 49.5% (inactive)
Cc1cc(=O)oc2cc(OCC(=O)N3CCN(C(=O)c4ccco4)CC3)ccc12 | 21.1% (inactive)
Cc1ccc(S(=O)(=O)N(C(=O)c2ccncc2)c2ccc(OC(=O)c3ccncc3)c3ccccc23)cc1 | 28.8% (inactive)
CC(=O)OCC(=O)[C@H]1CC[C@H]2[C@@H]3CC=C4C[C@@H](O)CC[C@]4(C)[C@H]3CC[C@]12C | 4.15% (inactive)
O=C(Nc1cccc(N=Cc2cc(Br)cc(Br)c2O)c1)c1ccco1 | 39.2% (inactive)
O=C(Oc1cccc2cccnc12)c1ccc(N2C(=O)C3C4CCC(C4)C3C2=O)cc1 (centres undefined) | 31% (inactive)
COc1cccc(CNc2ccc3c(c2)CCC3)c1 | 34.2% (inactive)
O=C(NCc1ccc(F)cc1)c1cc(-c2ccco2)on1 | 33% (inactive)
O=[N+]([O-])c1ccc(O)c2ncccc12 | 93.5% (active)
O=C(CSCc1ccc(F)cc1)NCc1ccco1 | 35.4% (inactive)
O=C1C(Cl)=C(N2CCN(c3ccccc3[N+](=O)[O-])CC2)C(=O)c2ccccc21 | 47.2% (inactive)
